According to PubChem BioAssay (NCATS):
Values without a mark were called inactive. For part of these data: Results with a measured potency or affinity are listed apart. Activity calls are given as the source filed them. The rule behind the calls is not given here.

Legend:
[1] = Ebola virus entry assay, green fluorescence channel
[2] = Ebola virus entry assay, blue channel fluorescence
[3] = Ebola virus entry assay, ratio channel
[4] = Ebola virus entry assay, reporter ratio channel; Channel type: primary
Throughout, for efficacy: 0% is about no effect.

Compound	efficacy [1] [%]	AC50 [2]	outcome [3]	AC50 [4]	AC50 [3]	outcome [2]	outcome [4]
CCc1ccc(C2CCNCC2)cc1	65.4	25.1 µM (active)	inactive	31.6 µM (active)			
C[C@H]1[C@H]2CC[C@H]3[C@@H]4CC=C5C[C@@H](N(C)C)CC[C@]5(C)[C@H]4CC[C@]23CN1C	108	10 µM (active)		10 µM (active)	10 µM (active)		
Cc1nc2ccccc2n1Cc1ccc(Cl)cc1	42.7		inactive			inactive	inactive
COc1cc(C[C@@H](C)N)c(OC)cc1Br	42.4	31.6 µM (active)		31.6 µM (active)	31.6 µM (active)		
Cc1c(C)c2c(c(C)c1OC(=O)CCC(=O)OCCO)CC[C@@](C)(CCC[C@H](C)CCC[C@H](C)CCCC(C)C)O2	-73.4	39.8 µM (active)	inactive	39.8 µM (active)			
N/C(=N\N=C\c1ccc(Cl)cc1)N/N=C/c1ccc(Cl)cc1	-188	39.8 µM (active)	inactive	39.8 µM (active)			
CCN(CC)CCCC(C)Nc1c2ccc(Cl)cc2nc2ccc(OC)cc12 (stereo unspecified)	40.6	25.1 µM (active)		25.1 µM (active)	25.1 µM (active)		
CC(C)(C)C(=O)OCOC(=O)C1N2C(=O)CC2S(=O)(=O)C1(C)C (stereo unspecified)	65.1	3.98 µM (active)		3.16 µM (active)	3.16 µM (active)		
O=C(CCC1CCN(Cc2ccccc2)CC1)c1ccc2c(c1)NCCCC2	114	7.08 µM (active)		7.08 µM (active)	7.08 µM (active)		
CCN(CC)CCOC(=O)C(c1ccccc1)C1CCCCC1 (stereo unspecified)	-237	2.82 µM (active)		1.58 µM (active)	1.58 µM (active)		
CCOC(C(=O)OCCN(C)C)(c1ccccc1)c1ccccc1	59.7	22.4 µM (active)		25.1 µM (active)	25.1 µM (active)		
Nc1ccc2cc3ccc(N)cc3nc2c1	154	39.8 µM (active)		39.8 µM (active)	39.8 µM (active)		
C[C@@H]1C[C@H]2[C@@H]3CCC4=CC(=O)C=C[C@]4(C)[C@@]3(Cl)[C@@H](O)C[C@]2(C)[C@@]1(OC(=O)c1ccco1)C(=O)CCl	39.8	25.1 µM (active)		10 µM (active)	10 µM (active)		
CCC(C(=O)OCCOCCN(CC)CC)c1ccccc1 (stereo unspecified)	61.4	28.2 µM (active)		22.4 µM (active)	22.4 µM (active)		
C[C@]1(Cn2ccnn2)[C@H](C(=O)O)N2C(=O)C[C@H]2S1(=O)=O	-31	0.282 µM (active)		0.316 µM (active)	0.316 µM (active)		
O=C(OCC(O)CO)c1ccccc1Nc1ccnc2cc(Cl)ccc12 (stereo unspecified)	41.9	39.8 µM (active)		20 µM (active)	20 µM (active)		
CN(C)CCCOc1nn(Cc2ccccc2)c2ccccc12	54.9	7.94 µM (active)		3.55 µM (active)	3.55 µM (active)		
CC(Oc1c(Cl)cccc1Cl)C1=NCCN1 (stereo unspecified)	76.8	39.8 µM (active)	inactive	39.8 µM (active)			
CCCCCCCCNC(C)C(O)c1ccc(SC(C)C)cc1 (stereo unspecified)	48.4	14.1 µM (active)		11.2 µM (active)	11.2 µM (active)		
CCC(C(=O)OCCN1CCOC(c2ccccc2)C1C)c1ccccc1 (stereo unspecified)	88.5	22.4 µM (active)		28.2 µM (active)	28.2 µM (active)		
Fc1ccc(C(c2ccc(F)cc2)N2CCN(C/C=C/c3ccccc3)CC2)cc1	37.6	12.6 µM (active)		11.2 µM (active)	11.2 µM (active)		
COc1cc(CC(C)N)c(OC)cc1Br (stereo unspecified)	80.6	31.6 µM (active)	inactive	39.8 µM (active)			
C[C@H]1C[C@H]2[C@@H]3CCC4=CC(=O)C=C[C@]4(C)[C@@]3(Cl)[C@@H](O)C[C@]2(C)[C@@]1(O)C(=O)CO	103	25.1 µM (active)		20 µM (active)	20 µM (active)		
Cc1cccc(N(C)C(=S)Oc2ccc3c(c2)C2CCC3C2)c1 (stereo unspecified)	40.9	39.8 µM (active)	inactive	39.8 µM (active)			
CN1CCN(C2=Nc3cc(F)ccc3Cc3ccccc32)CC1	49.4	22.4 µM (active)		31.6 µM (active)	31.6 µM (active)		
CCO[C@@H]1O[C@H](C(COCc2ccccc2)OCc2ccccc2)[C@H](OCc2ccccc2)[C@H]1O (stereo partly specified)	70	31.6 µM (active)		15.8 µM (active)	15.8 µM (active)		
CCC(=O)O[C@]1(C(=O)CCl)[C@@H](C)C[C@H]2[C@@H]3CCC4=CC(=O)C=C[C@]4(C)[C@@]3(F)[C@@H](O)C[C@@]21C	88.5	31.6 µM (active)		31.6 µM (active)	31.6 µM (active)		

Compound	efficacy [1] [%]	AC50 [2]	outcome [3]	AC50 [4]	AC50 [3]	outcome [2]	outcome [4]
C[C@@H](CN(C)C)CN1c2ccccc2Sc2ccccc21	66.9	8.91 µM (active)		10 µM (active)	10 µM (active)		
Clc1ccc(Cn2c(CN3CCCC3)nc3ccccc32)cc1	99.2	28.2 µM (active)		22.4 µM (active)	22.4 µM (active)		
CCN1C(=O)c2ccccc2C1Nc1ccc(OCCN2CCCCC2)cc1 (stereo unspecified)	33.9	12.6 µM (active)		15.8 µM (active)	15.8 µM (active)		
COC1=C(OC)C(=O)C(CCCCCCCCCCO)=C(C)C1=O	52		inactive			inactive	inactive
CC(C(O)c1ccccc1)N(C)C/C=C/c1ccccc1 (stereo unspecified)	90.1	22.4 µM (active)	inactive	35.5 µM (active)			
CN(C)CCCN1c2ccccc2Sc2ccc(C(F)(F)F)cc21	-67.9	3.16 µM (active)		2.82 µM (active)	2.82 µM (active)		
COc1cc(N)c(Cl)cc1C(=O)NC1CCN(Cc2ccccc2)CC1	43.1	31.6 µM (active)	inactive	39.8 µM (active)			
c1ccc(CN(CC2=NCCN2)c2ccccc2)cc1	60.7	39.8 µM (active)	inactive	39.8 µM (active)			
CCC(=O)c1ccc2c(c1)N(CCCN(C)C)c1ccccc1S2	153	20 µM (active)		17.8 µM (active)	17.8 µM (active)		
CCCCCCCCCCCC[N+](C)(C)CCOc1ccccc1	-194	39.8 µM (active)		25.1 µM (active)	25.1 µM (active)		
O=c1c(-c2ccccc2)c1-c1ccccc1	22	39.8 µM (active)		39.8 µM (active)	39.8 µM (active)		
CCN(CC)CCOc1ccc(/C(=C(\Cl)c2ccccc2)c2ccccc2)cc1	-182	1.58 µM (active)		1.26 µM (active)	1.26 µM (active)		
Cc1cccc(N(C)C(=S)Oc2ccc3c(c2)CCC3)c1	64.2	39.8 µM (active)	inactive	39.8 µM (active)			
CC(CC1c2ccccc2CCc2ccccc21)CN(C)C (stereo unspecified)	28.4	6.31 µM (active)		3.98 µM (active)	3.98 µM (active)		
CCCCCN=C(N)N/N=C/c1c[nH]c2ccc(OC)cc12	-150	3.98 µM (active)		3.16 µM (active)	3.16 µM (active)		
NCc1ccccc1Sc1ccccc1CO	118	39.8 µM (active)		20 µM (active)	20 µM (active)		
COc1cc(N)c(Cl)cc1C(=O)NC1CCN(CCCOc2ccc(F)cc2)CC1OC (stereo unspecified)	45	25.1 µM (active)		15.8 µM (active)	15.8 µM (active)		
O=C(O)c1cn(-c2ccc(F)cc2)c2cc(N3CCNCC3)c(F)cc2c1=O	23.7		inactive			inactive	inactive
CCc1ccc(C(=O)C(C)CN2CCCCC2)cc1 (stereo unspecified)	36.6	39.8 µM (active)	inactive	28.2 µM (active)			
O=C(CN1CCN(Cc2ccc3c(c2)OCO3)CC1)N1c2ccccc2Sc2ccccc21	86.4	39.8 µM (active)		25.1 µM (active)	25.1 µM (active)		
Cc1ccc(N(CC2=NCCN2)c2cccc(O)c2)cc1	66	35.5 µM (active)		31.6 µM (active)	31.6 µM (active)		
CC(=O)SC[C@@H](Cc1ccccc1)C(=O)NCC(=O)OCc1ccccc1	58	28.2 µM (active)		28.2 µM (active)	28.2 µM (active)		
CCN(CC)CCOC(=O)C(C)(c1ccccc1)c1ccccc1	52.6	8.91 µM (active)		10 µM (active)	10 µM (active)		
CC(Cc1ccccc1)NCCCCl (stereo unspecified)	66.3	22.4 µM (active)		35.5 µM (active)	35.5 µM (active)		
C[C@H](CN1CCOCC1)C(C(=O)N1CCCC1)(c1ccccc1)c1ccccc1	92.9	35.5 µM (active)	inactive	44.7 µM (active)			
OC(C#CCN1CCCC1)(c1ccccc1)c1ccccc1	80.1	39.8 µM (active)	inactive	35.5 µM (active)			
Cc1c(Cl)c(=O)oc2cc(OP(=O)(OCCCl)OCCCl)ccc12	115		inactive			inactive	inactive
